Only some compounds are listed: those with a hit (about 4% of all), similar ones and a draw of the others.
Mtb UGM inh: inhibitors of M. tuberculosis UDP-galactopyranose mutase. P9WIQ1. purified UGM, fluorescence polarization probe displacement. inhibition, % at 10 µM. hit rate 0.06% among 320,000; in the data active = inhibition above about 10%, passing the limit was not always enough; inconclusive = no clear call, values can overlap the other calls
RecA intein inh: Mtb RecA intein splicing inhibition | P9WHJ3 | cell-free RecA intein splicing, fluorescence | inhibition, % (no concentration beside the values) | hit rate 0.75% among 290,000 | AID 2221; in the data active = inhibition above about 30%; inconclusive = no clear call, values can overlap the other calls;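 also: 0% = vehicle wells and 100% = reference inhibitor control wells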
FBA Mtb inh: inhibitors of M. tuberculosis fructose-bisphosphate aldolase | P9WQA3 | purified M. tuberculosis FBA, fluorescence read-out | inhibition, % at 1 µM | hit rate 2.3% among 360,000;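 also: 0% = vehicle and 100% = reference inhibitor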
Target sequence (P9WQA3 whole entry, looked up): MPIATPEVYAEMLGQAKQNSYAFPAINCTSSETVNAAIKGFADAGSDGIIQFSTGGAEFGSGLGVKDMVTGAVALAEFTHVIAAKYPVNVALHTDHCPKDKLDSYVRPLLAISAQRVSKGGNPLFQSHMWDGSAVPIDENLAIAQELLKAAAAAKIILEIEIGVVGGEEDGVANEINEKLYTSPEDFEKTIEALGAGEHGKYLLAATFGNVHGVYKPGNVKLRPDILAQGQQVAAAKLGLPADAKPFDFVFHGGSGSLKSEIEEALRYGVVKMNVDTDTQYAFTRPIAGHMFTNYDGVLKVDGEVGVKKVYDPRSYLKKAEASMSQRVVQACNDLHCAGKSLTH
Rv3671c protease: inhibits the M. tuberculosis serine protease Rv3671c; P9WHR9; inhibition, % at 5.96 µM; hit rate 0.048% among 320,000; AID 2606; in the data active = inhibition above about 38%;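 also: extracellular domain of Rv3671c used as enzyme; 0% = enzyme with DMSO and 100% = no enzyme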
GDH-TPI counter-1: counter-screen for M. tuberculosis FBA inhibitors: GDH-TPI coupled enzymes; inhibition, % at 4.8 µM; AID 588335; hit rate 1.2% among 360,000; GDH-TPI coupled enzyme counterscreen, NADH absorbance; in the data active = inhibition above about 30%;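 also: 0% = DMSO wells and 100% = wells lacking the enzyme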
Mtb betalactam: beta-lactam sensitization of Mtb H37Rv. inhibition, % at 25 µM. M. tuberculosis H37Rv growth with meropenem, percent inhibition. hit rate 0.27% among 330,000; call rule not given here;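 also: growth measured after seven days incubation then overnight dye step; 0% = bacteria only wells and 100% = bacteria with antibiotic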
Mtb FBA inh conf: Mtb FBA inhibition, confirmed | shares compounds with FBA Mtb inh | purified M. tuberculosis FBA, fluorescence read-out | inhibition, % at 1 µM | hit rate 78% among 5,600 | AID 651616;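 also: 0% = vehicle wells and 100% = reference inhibitor wells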
GDH-TPI counter-2: counter-screen for M. tuberculosis FBA inhibitors: GDH-TPI coupled enzyme inhibition. shares compounds with FBA Mtb inh. GDH-TPI coupled enzyme counterscreen, fluorescence. inhibition, % at 1 µM. hit rate 81% among 5,600; in the data active = inhibition above about 10%
* marks the source's active call; other numbers are inactive results; ? = inconclusive; nt = not tested or not shown; + = active, no number. Rule as the data show it, unless noted: active = inhibition above about 27%; inactive = the rest.

SMILES	Mtb UGM inh	RecA intein inh	FBA Mtb inh	Rv3671c protease	GDH-TPI counter-1	Mtb betalactam	Mtb FBA inh conf	GDH-TPI counter-2
Cc1cc(C)n(CCC(=O)N2CCc3ccccc32)n1	-1.0	-3.1	1.2	10.6	-3.9	-0.9	nt	nt
C/C=C(\C)C(=O)OC(C)(C)[C@@H]1Cc2cc3ccc(=O)oc3cc2O1	-0.1	nt	92.6*	-9.1	10.2	-1.5	156.7*	113.8*
CC(=O)Nc1cc2nn(-c3ccccc3)nc2cc1C	-2.1	-2.3	89.7*	6.5	19.1	8.6	199.8*	159.4*
FC(F)(F)c1cnc(Sc2nc3nccc(-c4ccc(Cl)cc4)n3n2)c(Cl)c1	2.1	6.1	2.3	-3.6	-4.2	0.1	nt	nt
CC(=O)c1cccc(CN2CCC(C(=O)Nc3cccc(-c4ccn[nH]4)c3)CC2)c1	0.5	-0.4	-3.2	-20.1	12.4	-6.7	nt	nt
COc1ccc(N2CCN(C(=O)C(=O)c3c(C)[nH]c4ccccc34)CC2)cc1	2.0	-1.1	0.6	-5.3	13.0	4.9	nt	nt
CC1(C(=O)N(CC(=O)NC2CCCC2)C2CCCC2)CC(=O)N=C2C=CC=CN21 (configuration not stated)	-0.2	-2.6	110.3*	11.7	25.0	-2.3	-1.0	-5.3
CN1CC=C2C(C#N)=C(N)C(C#N)(C#N)[C@H](c3cccc(Cl)c3)C2C1 (some centres not stated)	-1.0	-40.0	28.5*	3.8	12.4	-10.0	8.8	-0.5
COC(=O)C(OC(=O)c1ccccc1)C(C)Br (configuration not stated)	1.3	nt	8.1	-4.9	16.1	5.8	nt	nt
Cc1cc(N=Cc2c(O)n(-c3ccc4c(c3)OCO4)c(=O)c3ccccc23)ccn1	4.8	-16.6	38.1*	-4.8	6.1	-4.7	+	+
COc1cc2c(cc1NC(=S)Nc1cccc3ccccc13)oc1ccccc12	1.1	-1.0	105.4*	-3.7	22.5	86.4	+	186.8*
Cc1cc(C)cc(OCC(O)CN2CC(C)OC(C)C2)c1 (configuration not stated)	1.8	1.4	0.1	-0.3	5.4	-0.8	nt	nt
COc1ccc(-c2ccc(-c3nnc(Cc4ccc(OC)c(OC)c4)o3)cc2)cc1	3.1	nt	39.0*	-1.4	14.7	-21.9	-3.7	-2.4
Cc1cc(=O)oc2cc(OCC(=O)N3CCN(C(=O)c4ccco4)CC3)ccc12	-1.1	0.4	27.5*	3.8	-0.9	-6.3	78.5*	67.9*
Cc1c(C(=O)NNC(=S)NCc2ccc(Cl)cc2)oc2ccccc12	4.1	8.1	3.7	-8.0	8.9	10.1	nt	nt
Cc1nc(NC(=O)COC(=O)c2cccs2)c(Cl)cc1Cl	nt	nt	-0.8	nt	0.0	nt	nt	nt
CCN1CCN(C(=O)c2ccc3nc(-c4ccccc4)c(-c4ccccc4)nc3c2)CC1	-1.3	2.0	44.1*	0.5	24.6	-0.5	128.8*	91.0*
COc1cc(C(=O)NCC(c2cccs2)N2CCOCC2)cc(OC)c1OC (configuration not stated)	-2.2	-1.2	7.6	-4.5	-3.5	-3.4	nt	nt
Cc1ccc(C)c2nc(N3CCCC3)c(C#N)cc12	-0.8	nt	33.1*	-6.7	7.4	97.2	173.3*	146.4*
Cc1cccn2c(=O)c(/C=C(\C#N)C(=O)NC3CCS(=O)(=O)C3)c(Oc3ccc(F)cc3)nc12 (configuration not stated)	-0.3	-0.9	31.5*	-2.7	-3.0	6.8	+	+
CN(C)c1ccc(P(=O)(OC2CCCCC2)C(O)c2ccccn2)cc1 (configuration not stated)	-1.9	1.2	68.1*	3.5	7.3	2.6	73.2*	79.2*
CC(C)(O)C(=O)N=Nc1c(O)[nH]c2ccccc12	-2.1	0.8	-1.4	0.2	2.5	3.0	nt	nt
O=C(CSc1nncn1-c1ccccc1F)NC1CC1	1.8	nt	0.0	6.2	-5.0	-7.3	nt	nt
O=c1[nH]c2ccccc2nc1Cc1ccc([N+](=O)[O-])cc1	0.0	nt	4.1	-2.2	11.3	-1.9	nt	nt
N#C/C(=C\c1c(Oc2ccc(Cl)cc2)nc2ccccn2c1=O)C(=O)NC1CCS(=O)(=O)C1 (configuration not stated)	-0.9	-90.1	86.2*	-0.9	7.7	6.8	+	181.7*
c1csc(-c2cn3ccc4ccccc4c3n2)c1	5.1	-1.7	46.8*	-6.2	5.1	82.2	-3.7	-1.7
Cc1cc(C)c(C(=O)Nn2c(C)nc3ccccc3c2=O)cc1C	4.8	0.5	0.3	-0.7	3.5	3.0	nt	nt

Assay outcomes from PubChem BioAssay.
